Source: PubChem (National Center for Advancing Translational Sciences (NCATS))
GPT2 inhibitor – GPT2 alanine aminotransferase inhibition | Q8TD30 | Recombinant GPT2, coupled pyruvate oxidase/HRP Amplex Red fluorescence | Potency, µM (doses to about 57.7 µM), most hits filed as inhibitors | hit rate 0.25% among 100,000 | AID 1671188; further: nearly all actives have a fitted effect of over 60% in size
Target sequence (Q8TD30 whole entry, looked up): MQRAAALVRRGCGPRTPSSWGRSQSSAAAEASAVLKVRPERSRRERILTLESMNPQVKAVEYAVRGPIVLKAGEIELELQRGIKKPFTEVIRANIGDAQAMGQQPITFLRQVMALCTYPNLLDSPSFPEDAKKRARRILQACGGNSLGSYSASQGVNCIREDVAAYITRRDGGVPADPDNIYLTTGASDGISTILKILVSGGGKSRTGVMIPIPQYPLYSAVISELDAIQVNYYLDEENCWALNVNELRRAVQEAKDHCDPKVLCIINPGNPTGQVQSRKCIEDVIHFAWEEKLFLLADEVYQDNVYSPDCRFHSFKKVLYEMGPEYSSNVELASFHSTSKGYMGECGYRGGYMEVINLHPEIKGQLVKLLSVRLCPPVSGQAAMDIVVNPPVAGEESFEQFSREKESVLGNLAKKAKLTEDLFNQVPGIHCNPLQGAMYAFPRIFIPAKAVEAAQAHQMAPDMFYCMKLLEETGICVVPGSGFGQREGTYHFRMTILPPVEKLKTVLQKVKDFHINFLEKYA
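Fluorescence of coupled pyruvate oxidase/HRP/Amplex Red system (50uM Amplex, 30 min, dark) reports pyruvate formed by GPT2. Enzyme reaction: 10ng/uL GPT2, 2mM L-alanine, 250uM a-KG, 30 min room temperature, pH 7.5; 50uM AOA control.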
NIH3T3 tox – NIH 3T3 cell cytotoxicity. NIH 3T3 viability, CellTiter-Glo ATP luminescence, 48-72 h. Potency, µM (top dose mostly 96.7 µM), usual class: inhibitors. hit rate 4.3% among 94,000. AID 1345082; further: nearly all actives have a fitted effect of over 55% in size
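Cytotoxicity was measured by CellTiter-Glo ATP luminescence after 48 or 72 h compound exposure at 37 °C. Mouse NIH 3T3 fibroblasts were seeded at 400 cells/well and dosed by 23 nL pin transfer.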
NPR1 antag – antagonists of human natriuretic peptide receptor Npr1 | P16066 | HEK293 hNpr1 GloSensor cGMP, ANP-stimulated luminescence | Potency, µM (highest dose often 46.3 µM), hits mostly inhibitors | hit rate 1.6% among 76,000 | AID 1347048; calls by dose curve; further: nearly all actives have a fitted effect of over 60% in size
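Compound pre-incubated 30 min at room temperature on GloSensor-loaded HEK293 cells stably carrying hNpr1 and the pGS-40F cGMP biosensor. Stimulation uses hNppA at 0.1 nM final; luminescence is taken at baseline and 20 min post-agonist.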
Luciferase inh – Photinus pyralis luciferase inhibition | P08659 | purified P. pyralis luciferase, luminescence, biochemical | Potency, µM (series often up to 115 µM), actives largely listed as inhibitors | hit rate 2.5% among 76,000 | AID 1347043; further: nearly all actives have a fitted effect of over 65% in size
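Cell-free enzyme assay, 10nM P. pyralis luciferase, luciferin and ATP each at 10uM. Inhibition profiled over a 6-point titration, read as luminescence.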
HEK cytotox – cytotoxic compounds in HEK 293 cells. HEK 293 viability, ATP luminescence (CellTiter-Glo), 48-72 h. Potency, µM (highest dose often 115 µM), hits mostly inhibitors. hit rate 6.6% among 94,000; further: nearly all actives have a fitted effect of over 60% in size
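CellTiter-Glo luminescence (cellular ATP) was read after 48 or 72 hr of compound exposure at 37 degree Celsius. Cells were HEK 293 plated at 250 cells/well.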
Hits are given with their value; - = inactive; ? = inconclusive; . = not tested or not shown. Only some compounds are listed: those with a hit (about 10% of all), similar ones and a draw of the others. Unless noted, the call rests on the fitted dose curve; in most records, active means well fitted curve in the direction sought with a large enough effect; inconclusive means small, poorly fitted or top-dose-only effect, or another doubt; inactive means no such curve, though single readings can be large; an effect the other way counts as inactive or inconclusive.

SMILES	GPT2 inhibitor	NIH3T3 tox	NPR1 antag	Luciferase inh	HEK cytotox
Cc1ccc(-c2noc([C@@H]3C[C@H](NS(=O)(=O)c4ccc(F)cc4)CN3C)n2)cc1	?	?	-	45µM	?
CC1(c2ccccc2)N(Cc2ccccc2F)C(=O)OC12CCN(C(=O)CCc1ccccn1)CC2 (stereo not given)	-	?	-	-	?
CC(C)(C)c1ccc(-c2cc(C[C@H]3CNCC[C@H]3CC(=O)N3CCOCC3)no2)cc1	-	?	-	-	25µM
CCOC(=O)c1cccc(NC(=O)N2CC[C@@H](CC(=O)NC3CC3)[C@@H](CC)C2)c1	-	-	-	-	-
COc1cc(NC(=O)CN2CCCc3nc(C4CC4)ncc3C2=O)cc(OC)c1	-	-	-	-	-
Cc1cccc(N2CCN(C(=O)c3ccc4c(c3)C(O)CCCCCN4C)CC2)c1 (stereo not given)	-	?	-	-	?
COCC(=O)N[C@@H]1CN(Cc2ccc(C)o2)C[C@H]1CO	-	-	-	-	-
CCN1C(=O)Cc2cc(C(=O)NC(C)c3ccccc3)ccc21 (stereo not given)	-	-	-	-	-
Cc1ccc(C(=O)NC[C@@H]2CC[C@H]3C[C@@H]2C3(C)C)cc1	-	?	-	-	?
COc1ccc(-c2ccnc(N[C@H]3CO[C@H]4[C@@H]3OC[C@@H]4NC(=O)N3CCOCC3)n2)cc1	-	-	-	-	-
COC1C(=O)N(C2CCN(S(=O)(=O)c3cn(C)cn3)CC2)C12CCOCC2 (stereo not given)	-	-	-	-	-
COc1ccc(-c2noc([C@@H]3CCCN3C(=O)c3ccc(F)c(Cl)c3)n2)cc1OC	-	?	-	-	40µM
O=C(c1ccccc1F)N1CC[C@H]2COC(=O)N2c2cc(F)ccc2C1	-	-	-	-	-
O=c1cc(-c2ccncc2)oc2c(-c3cccc(CO)c3)nccc12	-	44.7µM	-	-	-
CCNC(=O)N1CC[C@@H](CC(=O)O)[C@@H](CC2=NCCc3cc(OC)ccc32)C1	-	-	-	-	-
O=C(NCc1cccc(Br)c1)c1noc(-c2ccc(F)cc2)n1	-	32µM	-	?	25µM
O=C(COc1ccc(F)cc1)N1CCCN(c2cc(-c3ccc(Br)cc3)[nH]n2)CC1	?	?	?	-	45µM
CC1=C[C@@H](CN2CCN(c3ccccn3)CC2)[C@H](C(C)C)C[C@H]1Cc1nnc(-c2ccc([N+](=O)[O-])cc2)o1	-	?	-	-	?
Clc1ccc(Nc2nnc(Cc3ccncc3)c3ccccc23)cc1	-	.	.	.	.
CCNC(=O)C1CCc2ncc(-c3ccsc3)n2C1 (stereo not given)	-	-	-	-	-
CN1CCC2(C1)CN(Cc1ccccc1)c1ccc(C(=O)NCC3CC3)cc12 (stereo not given)	-	?	-	-	112µM
COc1ccc(C(=O)NC[C@H]2Cn3c(-c4ccc(F)cc4)cnc3CO2)cc1	-	?	?	-	?
CN(C)c1ccc(CN2CCC3(C2)C(=O)N(Cc2ccccc2)c2ccccc23)cc1 (stereo not given)	-	?	-	-	35µM
O=C(Cc1ccc(F)cc1)N1CCC(N2CC3CC(C2)[C@H]2CCCC(=O)N2C3)CC1 (stereo not given in full)	-	-	-	-	-
O=C(CN1C(=O)CCC1=O)N1CCC(CCOc2ccccc2F)C1 (stereo not given)	-	-	?	-	45µM
SMILES	GPT2 inhibitor	NIH3T3 tox	NPR1 antag	Luciferase inh	HEK cytotox
c1ccc(-c2noc(-c3ccccc3OC3CNC3)n2)cc1	-	28µM	?	22µM	?
CN1CC[C@H](c2nc3ccc(C(F)(F)F)cc3[nH]2)C1	-	?	-	?	112µM
COc1ccc(F)cc1-c1ccc(CN2CCCCC2C(=O)N2CCc3ccccc3C2)cc1 (stereo not given)	.	40µM	.	.	32µM
COc1ccc(-n2nc3n(c2=O)CCN(Cc2ccsc2)C3)cc1	-	31.6µM	.	.	?
O=C(Cc1c[nH]c2ncc(-c3ccc(F)cc3)cc12)N1CCOCC1	-	?	?	56µM	?
CN(C)c1cccc(NC(=O)c2ccnc(-c3nnc4ccc(N5CCOCC5)nn34)c2)c1	-	?	-	-	-
COc1ccc(F)cc1-c1ccc(CN2CCC(NC(=O)c3ccc(Cl)nc3)C2)cc1 (stereo not given)	.	32µM	.	.	32µM
CC1(c2ccccc2)N(Cc2ccccc2C#N)C(=O)OC12CCN(C(=O)Cc1ccc(O)cc1)CC2 (stereo not given)	-	11µM	-	-	-
COc1cc(O)cc(/C=C/c2cccc(O)c2)c1	-	.	.	.	.
O=C(Cc1cccc(F)c1)N1CC(Oc2cccc(-c3nc(-c4ccccc4)no3)c2)C1	-	35µM	.	.	?
O=C(NC1CCCC1)c1csc(N2CCN(c3ccccc3F)CC2)n1	-	25.1µM	?	-	?
COc1ncccc1-c1csc(CN2CCCC(C)(NC(C)=O)C2)c1 (stereo not given)	-	?	-	-	?
COc1ccc(N2CCN(c3nc(C(=O)NC4CC4)cs3)CC2)cc1	?	28.2µM	?	-	31.6µM
CC#CCn1cc2c3c(cccc31)[C@H](CC(C)C)N[C@H](C(=O)NCCN1CCOCC1)C2	-	100µM	-	-	?
CCOC(=O)c1ccc(NC(=O)Cn2ccn3nc4c(c3c2=O)CCCCC4)cc1	-	?	-	-	45µM
Cc1noc(C)c1[S+](=O)([O-])NCCNC(=O)c1ccc(-c2cccc(C(F)(F)F)c2)cc1	.	35µM	.	.	?
COc1ccc(Nc2cnc3ccc(N4CCOCC4)nn23)cc1	-	?	-	-	?
Cc1ccc([C@@H]2CN(C(=O)c3sccc3Cl)C[C@H]2N(C)C)cc1	-	-	-	-	?
COc1ccc(-c2cc(N3CCCC(NC(=O)c4cc(C)cc(C)c4)C3)n[nH]2)cc1 (stereo not given)	?	40µM	-	?	45µM
c1ccc2oc([C@H]3CCN(C4CCCCC4)C3)nc2c1	-	-	?	?	-
CCn1nc(C)c(-c2cc(C(=O)N3CCc4nc5cc(-c6ccccc6)[nH]n5c(=O)c4C3)no2)c1C	-	-	-	-	-
O=C(NCc1ccc(F)cc1)c1cc(-c2cccs2)c2cccn2n1	-	?	.	.	?
Cn1cc(CN2CCN3CCCC3C2)c(-c2ccc(C3CCCCC3)cc2)n1 (stereo not given)	?	?	-	?	25.1µM
Cc1oc(C(O)c2ccccc2)nc1C(=O)Nc1ccc(C(=O)Nc2ccccc2)cc1 (stereo not given)	-	45µM	?	?	32µM
CC(C)NC(=O)N1CCNc2cnc(Nc3cccc(F)c3)nc2C1	-	?	?	-	?
COCCNc1ncccc1-c1noc([C@@H]2CCCN2CC(C)(C)C)n1	-	50µM	-	-	?
Cc1ccc(N2Cc3c(NCCc4ccc(F)cc4)ncnc3N(C)CC2=O)cc1	?	35µM	-	-	?
